Compound activity deposited in PubChem by National Center for Advancing Translational Sciences (NCATS).
An excerpt weighted towards active compounds, which were near 11% of everything screened.
PI5P4K alpha inh: PI5P4K alpha (human) kinase inhibition. PI5P4Kalpha enzyme, ADP-Glo luminescence, 60 min; hits give low values. max response, %. 330,000 compounds, 1.2% hits; active = max response of -50% or lower; inconclusive = between -30% and -50%; inactive = -30% or higher; also: value at the top dose of about 77 µM; % is scaled to controls: 0 for no effect and ±100 for the full control effect
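ADP-Glo luminescence end-point after a 60 min room-temperature kinase reaction. PI5P4Kalpha and substrate in HEPES pH 7.4 buffer with EGTA, 0.1% CHAPS and 5% DMSO; ATP at 5 microM final.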
L3MBTL1 inh: blocks human L3MBTL1 | Potency, µM (top dose mostly 57.1 µM), for the others: at the top dose activity, negative = inhibition, usual class: inhibitors | AID 485360 | AlphaScreen L3MBTL1–H3K9me1 peptide binding | 230,000 compounds, 0.66% hits; also: potency is read from the fitted curve at half-maximal effect; % is scaled to controls: 0 for no effect and ±100 for the full control effect; nearly all actives have a fitted effect of over 60% in size
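Displacement of a biotinylated histone H3(1-15) peptide monomethylated at Lys9 (75 nM) from L3MBTL1 (50 nM) was measured by AlphaScreen after a 30 min room-temperature compound incubation; cefsulodin titration served as intraplate control.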
HP1b binding inh: blocks HP1-beta chromodomain binding to methylated histone tails. P83916. AlphaScreen HP1-beta / biotin-H3K9me3 peptide binding. Potency, µM (doses to about 114 µM), for inactives: top-dose activity change, negative = inhibition, most hits filed as inhibitors. 390,000 compounds, 0.56% hits. AID 540317; also: potency is read from the fitted curve at half-maximal effect; nearly all actives have a fitted effect of over 70% in size
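AlphaScreen: HP1-beta (50 nM) preformed 30 min with biotin-H3(1-18)K9me3 peptide (50 nM) in PBS pH 7.4, 0.01% Tween-20. Compound added for 30 min at RT, then streptavidin donor/nickel chelate acceptor beads (10 ug/mL) for 30 min.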
G9a block: G9a (human) methyltransferase inhibition; Q96KQ7; G9a H3K9 monomethylation, AlphaScreen, 2 h; Potency, µM (titrated, usually from 102 µM), for the others: at the highest dose activity, negative = inhibition, actives largely listed as inhibitors; 350,000 compounds, 8.8% hits; also: potency is read from the fitted curve at half-maximal effect; % is scaled to controls: 0 for no effect and ±100 for the full control effect; nearly all actives have a fitted effect of over 75% in size
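Enzyme 20 nM + cpd, 15 min RT; add b-H3K9 pep 500 nM / SAM 20 uM; 2 h RT; anti-H3K9me1 Ab 0.5 ug/mL + SA donor / anti-rabbit acceptor beads 20 ug/mL each, 10 min; AlphaScreen read.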
JMJD2A Tudor: JMJD2A Tudor domain (human) inhibition. 390,000 compounds, 4.4% hits. Potency, µM (highest dose often 114 µM), inactives show at the highest dose activity change, negative = inhibition, most hits filed as inhibitors. AlphaScreen JMJD2A-Tudor / H3K4me3 peptide binding. O75164; also: potency is read from the fitted curve at half-maximal effect; % is scaled to controls: 0 for no effect and ±100 for the full control effect; nearly all actives have a fitted effect of over 50% in size
BAZ2B inh: inhibitors of human BAZ2B bromodomain; AlphaScreen BAZ2B-H3K14Ac peptide displacement; Potency, µM (highest dose often 114 µM), without a hit: at the highest dose activity change, negative = inhibition, actives largely listed as inhibitors; AID 504333; Q9UIF8; 360,000 compounds, 4.4% hits; also: potency is read from the fitted curve at half-maximal effect; % is scaled to controls: 0 for no effect and ±100 for the full control effect; nearly all actives have a fitted effect of over 60% in size
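In this displacement format the biotinylated H3(5-23) peptide acetylated at Lys14 serves as ligand at 50 nM, with BAZ2B at 50 nM in PBS pH 7.4 containing 0.01% Tween-20. Donor and acceptor beads are 10 ug/mL final.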
An asterisk follows results filed as active; ? = inconclusive; / = no result shown; [ ] = another dose, or the depositor's remark. Unless noted, calls follow the shape of the dose curve; as a rule, active = well fitted inhibition curve with a large enough effect; inconclusive = small, poorly fitted or top-dose-only effect; inactive = no such curve, though single readings can be large or run the other way.

SMILES | PI5P4K alpha inh | L3MBTL1 inh | HP1b binding inh | G9a block | JMJD2A Tudor | BAZ2B inh
Cc1nc2ccccn2c1C(=O)N/N=C/c1ccccc1 | 0 | / | 20% | 8%[2.33 µM] | -3% | -3%
CCOc1ccc(N2CC(=O)N(c3ccc(OCC)cc3)CC2=O)cc1 | 1 | 11% | 11% | / | -11% | 12%
CCC(=O)NC(c1ccc(N(C)C)cc1)c1c(O)ccc2ccccc12 (configuration not stated) | -4 | -8% | ? | 10µM* | 50µM* | 28µM*
CCCN(CCC)CC(O)Cn1cc(/C=C/C(=O)c2ccc(OCC)cc2)c2ccccc21 (configuration not stated) | / | / | -1% | -39%[59 µM] | ? | ?
CCc1ccc(-n2c(Cc3ccccc3)nnc2SCc2nc(-c3cccs3)no2)cc1 | / | / | 23% | -33%[59 µM] | -20% | -10%
O=C(c1cc(-c2ccncc2)nc2ccccc12)N1CCN(Cc2ccccc2)CC1 | -5 | -12% | -6% | / | -29% | /
O=C(NCc1ccco1)C1CCCN(S(=O)(=O)c2ccc(-n3cnnn3)cc2)C1 (configuration not stated) | -26 | -41% | 18% | 56µM* | -33% | ?
CCOCCCNCc1cccc(OC)c1 | / | 7% | -52% | 4µM* | 3.5µM* | ?
Cc1ccc(C)c(N2CCN(C3=C(c4ccccc4)C(=O)c4ccccc43)CC2)c1 | / | / | ? | 3.2µM* | 2.5µM* | ?
COc1cnn(-c2ccccc2)c(=O)c1SCc1ccc(Cl)cc1Cl | 5 | 12% | 126% | 33%[12.7 µM] | 29% | 13%
CC(C)C[C@@H](CNCC(=O)[C@H](C)NC(=O)c1[nH]cnc1C(=O)N[C@@H](C)CN)NC(=O)c1nc[nH]c1C(=O)N[C@@H](C)C(=O)O | -3 | / | 66% | / | 50µM* | /
COc1ccccc1Nc1nnc(SCc2cc(=O)n3ccsc3n2)s1 | -19 | ? | 38% | ? | -23% | -17%
Cn1nnnc1SCC(=O)c1ccco1 | 4 | 0% | 45% | ? | -7% | -24%
COc1cc(OC)c(NC(=O)C(C)n2nc(-c3ccc(C)c(C)c3)ccc2=O)cc1Cl (configuration not stated) | / | / | 0% | ? | ? | -29%
CCC(CO)Oc1cc(NCc2ccccc2C(F)(F)F)c2ncn(C(C)C)c2c1 (configuration not stated) | -2 | -29% | ? | / | 45µM* | /
NC(=O)C(=CNc1nc(-c2ccc(Cl)c(Cl)c2)cs1)C(N)=O | / | -44% | / | / | / | 45µM*
COc1cc(SC)ccc1C(=O)N1CCC(Cc2ccccc2)CC1 | / | / | / | 10µM* | / | /
COc1ccc([C@@H]2[C@H]3C(=O)N(c4cccc(C(F)(F)F)c4)C(=O)[C@H]3ON2C)cc1 | 7 | 8% | 34% | 45µM* | -3% | 14%
C/C=C/Cn1c(SCc2ccccc2)nc2c1c(=O)[nH]c(=O)n2C | -3 | 6% | -21% | 35µM* | -20% | -8%
CN(Cc1ccco1)c1nc(-c2cccnc2)nc2ccccc12 | / | / | / | -1%[0.501 µM] | / | /
COCc1oc2ccc(NS(=O)(=O)c3ccc(C)cc3)cc2c1C(=O)OC | / | / | 4% | -29%[59 µM] | -21% | -1%
CC(=O)c1ccc(NC(=O)C[n+]2ccc(N(C)C)cc2)cc1 | -7 | -1% | 18% | 13% | -7% | 2%
CCOC1=C/C(=C/c2c(N)n3nc(CC(=O)N4CCCCC4)sc3nc2=O)C=CC1=O | -66* | / | 10% | 50µM* | ? | ?
